ChEMBL document CHEMBL4513216, “Probing the Open Global Health Chemical Diversity Library for Multistage-Active Starting Points for Next-Generation Antimalarials” (ACS Infect Dis, 2020)
Screen size: about 69,000 compounds; about 8,600 (12%) showed an effect of 50% or more. Shown is part of a subset that was picked to be rich in strong results.

Test system: Plasmodium berghei
Assay: Screen against P. berghei liver stage (PbLuc), transformed with Luciferase, at 10uM
Format: functional, HepG2
Details: tested at 10 uM

| Compound | INHIBITION |
| --- | --- |
| O=C(C1CCOCC1)N1CCO[C@H]2[C@@H](OCC3CC3)CC[C@@H]21 | -19.8% |
| CCCc1cncnc1N1CCCC2(CCC(=O)N(C3CCCC3)C2)C1 (configuration not stated) | 32.4% |
| CN(CCN1CCCC1=O)S(=O)(=O)CC1CCCC1 | 88% |
| c1cnc(N2CCCC(c3csc(Nc4cnccn4)n3)C2)nc1 (configuration not stated) | 61.3% |
| COc1ccc(CN2CCCC2)cc1Oc1ccc2c(c1)CC(CN)O2 (configuration not stated) | -27% |
| CS(=O)(=O)N1CC[C@@H]2[C@@H]1CCN2Cc1ccc2c(c1)OCO2 | 7.5% |
| Cc1cc(Oc2ccc(NC(=O)C3CC3)cc2)cc(C2CCNCC2)n1 | 10.535% |
| CCCN1CCCN(S(=O)(=O)c2cnc3onc(C)c3c2)CC1 | 56.7% |
| Cc1nnc(NCC2(c3ccccc3)CCC2)c(C#N)c1C | 92.1% |
| O=C(COCc1nc(-c2ccncc2)no1)N1CCCC1 | 16.8% |
| Cc1ccc2cnn(CCC(=O)Nc3nc(C)c(C)s3)c2c1 | 30.8% |
| CCOC(=O)Cn1c(=O)[nH]c2cn(-c3ccccc3)c(=O)n21 | 7.3% |
| O=C(c1ccncc1)N1CC[C@H]2[C@H]1CCN2S(=O)(=O)C1CC1 | -69.3% |
| CCn1nnc(NCc2ccc(-c3ccc(Br)cc3)o2)n1 | 12.3% |
| OCCCNC1CCc2cc3c(cc21)OCCO3 (configuration not stated) | -56.6% |
| CN(C)CC(=O)N1CCC2(CCc3cc(-c4cccnc4)ccc32)CC1 | 15.3% |
| Oc1nc(N2CCCC2)nc2nccc(-c3ccccn3)c12 | -13% |
| CC(=O)Nc1nc(C2CCN(C(=O)c3ccncc3)CC2)cs1 | -9.27% |
| Cc1ncnc2c1CCN(C(=O)N(C)C)CC2 | 80.1% |
| O=C(CCc1ccncc1)N1CCCC(N2CCNC2=O)C1 (configuration not stated) | 37.9% |
| CCc1nc(C2CCCN(C(=O)c3ccc(OC)cc3)C2)no1 (configuration not stated) | -31.8% |
| COCCC(=O)N1C[C@@H]2CC[C@H]1CN(C1Cc3ccccc3C1)C2 | -20.6% |
| CN(Cc1ccco1)c1ccc(C(=O)NCCCc2ccccn2)cn1 | 58.2% |

| Compound | INHIBITION |
| --- | --- |
| CCc1nc(CN2CC(C(=O)OC)O[C@H](C)C2)cs1 (some centres not stated) | 30.3% |
| CCOCCN1CCN([C@@H]2c3ccccc3C3(CCNCC3)[C@H]2O)CC1 | 29.4% |
| CC(C1CCN(Cc2cnn(C)c2C2CC2)CC1)N(C)C (configuration not stated) | 50.7% |
| O=C(COc1ccccc1)N1CCC[C@]2(C[C@@H](OCC3CC3)CO2)C1 | 27.6% |
| O=C(O)CCc1cccc(C2CCCN2Cc2cccc(Cl)c2)n1 (configuration not stated) | 19.6% |
| CC(C)c1cc(NCC(O)CO)n2nccc2n1 (configuration not stated) | 36.8% |
| COCCC(=O)N1CCCC(CCC(=O)Nc2ccc(Cl)cc2)C1 (configuration not stated) | 57.2% |
| Cc1cc(C)cc(OCC(=O)N2CCC2)c1 | -5.22% |
| N#Cc1cccnc1N1CCC(C2CCCCCN2C(N)=O)CC1 (configuration not stated) | -5.567% |
| O=C([C@H]1COC[C@H]2CN(C3CCCC3)C[C@H]21)N1CCOCC1 | 74.7% |
| O=C(NC1CC1)N1CCc2ncnc(-c3ccncc3)c2CC1 | -17% |
| CC(C)c1nnc2n1CCN(Cc1ncc(-c3ccccc3)o1)C2 | 38.85% |
| CCc1nnc(CN(C)c2nccc(CCC(F)(F)F)n2)o1 | 59.3% |
| Cc1[nH]c2ccccc2c1-c1ccnc(NCCN2CCOCC2)n1 | 62.2% |
| COc1cc(CN(C)C(=O)Nc2cc(C)on2)ccc1SC | 40.1% |
| CC(C)NC(=O)N1CCC2(CC(=O)N(c3ccsc3)C2)C1 (configuration not stated) | 48.2% |
| CCNC(=O)CN(CC)C(=O)Cc1csc(C(C)C)n1 | 81.6% |
| CNc1cc(C)nc(C2CCN(CCO)CC2)n1 | -2.09% |
| CCCn1ncc(C(=O)NC2CCN(CC3CCCO3)CC2)c1C (configuration not stated) | 34.4% |
| CC(C)(C)n1ncc2c(=O)n(CC(=O)NCCc3ccccc3)cnc21 | -25.4% |
| Cc1noc(CN2CC=C(c3cnn(C4CCS(=O)(=O)C4)c3)CC2)n1 (configuration not stated) | 1.98% |
| CC(=O)NC1CCCN(Cc2csc(-c3ncccn3)n2)C1 (configuration not stated) | 35.4% |
| c1ccc(CCN2CCN(C3CCOC4(CCOCC4)C3)CC2)nc1 (configuration not stated) | 7.24% |

| Compound | INHIBITION |
| --- | --- |
| CCCc1nc(CN(CC)C(=O)c2ccc3c(c2)nnn3C)no1 | 52.8% |
| COc1c(CNC2CCCN(c3ncccn3)C2)c(C(C)C)nn1C (configuration not stated) | 42.9% |
| Cc1noc(C)c1-c1cncc(C2CCCN2Cc2ncc[nH]2)n1 (configuration not stated) | 47.2% |
| CO[C@H]1CO[C@@]2(CCCN(C(=O)C3CC=CC3)C2)C1 | 22.2% |
| CC(=O)N1CCN([C@@H]2CN(C(=O)c3ccccc3)C[C@H]2O)CC1 | 11.8% |
| CCc1nnsc1C(=O)N1CCCC1c1c(C)nn(C)c1OC (configuration not stated) | -25.8% |
| O=C(NCc1cc[nH]n1)N1CCCC(N2CCCC2)C1 (configuration not stated) | 16.9% |
| Cc1ccc(N2CCCN(CC3CC3)C(C(C)C)C2)nn1 (configuration not stated) | 23% |
| Cc1ccc(SCC2CNc3nc4ccccc4c(=O)n32)c(C)c1 (configuration not stated) | 49.9% |
| C[C@H]1CCCCN1CCCNc1nccc(-c2c[nH][nH]c2=O)n1 | 23.4% |
| CN(C)c1cnn(CC(=O)N2Cc3ccccc3C2)c(=O)c1 | 31.4% |
| Cc1ccc(CN2CCC3(CC2)C(=O)N(CC(C)C)CCN3C)s1 | -31.9% |
| O=C1Nc2ccccc2NC12CCN(c1cccc(C(F)(F)F)n1)CC2 | 76% |
| O=C(c1cccs1)N1CCC2(CC1)CN(c1cncnc1)C(=O)CO2 | 48.6% |
| OCC1(O)CCN(c2ncccc2C(F)(F)F)CC1 | 24.2% |
| Cn1c(SCC(O)COCc2ccccc2Cl)nnc1C1CC1 (configuration not stated) | 36.6% |
| Cn1cc(CN2CCCC(CCc3ccc(F)c(F)c3)C2)cn1 (configuration not stated) | 38.6% |
| Cc1cnn(CC2CN(CC(=O)Nc3nncs3)CCO2)c1 (configuration not stated) | 30.76% |
| O=C1CCCC2=Nc3nonc3NC(c3ccccc3F)C12 (configuration not stated) | 12.3% |
| COCCC(=O)N1C[C@@H](c2cccc(OC)c2)[C@@]2(CCCCC(=O)N2)C1 | 3.48% |
| CCOCCC(=O)N1CCCN(c2ccccc2C)CC1 | 15.2% |
